Bioassay records as filed in PubChem.
Dicer processing – inhibitors of Dicer pre-microRNA processing, primary screen, biochemical, cat-ELCCA, chemiluminescence; Endoribonuclease Dicer (Homo sapiens), Q9UPY3; cat-ELCCA pre-miR-21 Dicer processing; active compounds read high; z-score at 25 µM; hit rate 6% among 47,000; AID 1347074, 2019; in the data active means z-score above about 3, passing the limit was not always enough;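 further: higher signal means more uncleaved substrate so more Dicer inhibition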
Target sequence (Q9UPY3 whole entry, looked up): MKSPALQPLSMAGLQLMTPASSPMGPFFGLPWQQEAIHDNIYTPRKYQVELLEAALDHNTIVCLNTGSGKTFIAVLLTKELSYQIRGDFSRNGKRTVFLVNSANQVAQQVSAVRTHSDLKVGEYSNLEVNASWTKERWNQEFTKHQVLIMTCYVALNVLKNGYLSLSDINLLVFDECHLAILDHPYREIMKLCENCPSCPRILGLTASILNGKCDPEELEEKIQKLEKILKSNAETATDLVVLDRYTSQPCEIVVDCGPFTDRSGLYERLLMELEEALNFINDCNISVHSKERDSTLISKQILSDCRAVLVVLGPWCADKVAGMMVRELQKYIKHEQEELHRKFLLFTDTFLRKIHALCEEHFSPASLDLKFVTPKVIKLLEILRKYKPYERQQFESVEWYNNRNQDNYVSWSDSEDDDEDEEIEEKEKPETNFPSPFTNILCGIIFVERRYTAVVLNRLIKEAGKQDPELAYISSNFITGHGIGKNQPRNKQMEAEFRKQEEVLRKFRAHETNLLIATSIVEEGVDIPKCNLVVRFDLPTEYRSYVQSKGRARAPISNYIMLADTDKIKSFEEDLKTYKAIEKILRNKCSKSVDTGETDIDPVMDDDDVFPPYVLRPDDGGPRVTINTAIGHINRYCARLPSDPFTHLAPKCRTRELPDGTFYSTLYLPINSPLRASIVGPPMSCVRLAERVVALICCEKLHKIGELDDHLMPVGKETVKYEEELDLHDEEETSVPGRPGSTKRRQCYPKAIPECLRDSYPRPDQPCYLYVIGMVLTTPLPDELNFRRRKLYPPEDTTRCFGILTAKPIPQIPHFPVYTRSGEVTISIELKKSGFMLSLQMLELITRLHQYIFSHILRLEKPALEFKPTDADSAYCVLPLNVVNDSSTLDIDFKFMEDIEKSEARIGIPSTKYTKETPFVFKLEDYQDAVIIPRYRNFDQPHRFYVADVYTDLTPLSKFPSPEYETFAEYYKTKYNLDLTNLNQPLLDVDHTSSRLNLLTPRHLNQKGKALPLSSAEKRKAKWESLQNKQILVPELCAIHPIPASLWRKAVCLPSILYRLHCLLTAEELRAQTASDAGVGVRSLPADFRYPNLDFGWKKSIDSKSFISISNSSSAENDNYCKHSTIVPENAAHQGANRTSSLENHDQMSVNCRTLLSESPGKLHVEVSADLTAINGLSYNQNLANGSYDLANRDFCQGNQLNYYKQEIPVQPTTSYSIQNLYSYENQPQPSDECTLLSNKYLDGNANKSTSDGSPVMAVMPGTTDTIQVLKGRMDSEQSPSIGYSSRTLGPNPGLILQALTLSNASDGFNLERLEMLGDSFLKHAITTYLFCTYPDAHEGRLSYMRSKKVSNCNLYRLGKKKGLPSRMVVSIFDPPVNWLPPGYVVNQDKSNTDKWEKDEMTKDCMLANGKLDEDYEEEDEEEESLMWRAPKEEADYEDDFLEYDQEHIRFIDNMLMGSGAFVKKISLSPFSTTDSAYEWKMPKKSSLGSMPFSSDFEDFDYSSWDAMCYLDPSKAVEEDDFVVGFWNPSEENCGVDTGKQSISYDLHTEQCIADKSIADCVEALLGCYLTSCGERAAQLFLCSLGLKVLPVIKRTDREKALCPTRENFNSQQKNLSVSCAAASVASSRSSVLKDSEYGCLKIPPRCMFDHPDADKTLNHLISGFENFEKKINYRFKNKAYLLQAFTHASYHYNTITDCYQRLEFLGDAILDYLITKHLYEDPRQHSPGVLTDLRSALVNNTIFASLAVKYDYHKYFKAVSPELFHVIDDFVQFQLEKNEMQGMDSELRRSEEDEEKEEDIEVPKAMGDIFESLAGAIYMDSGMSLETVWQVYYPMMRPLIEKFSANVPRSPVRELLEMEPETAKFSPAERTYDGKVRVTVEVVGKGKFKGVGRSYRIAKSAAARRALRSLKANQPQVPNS
Hits are given with their value. The full list was thinned out, with hits kept by preference.

For CC(=O)Nc1c(C(C)(C)C)nn2c(C)cc(C(F)(F)F)nc12 the results were Dicer processing inactive.
Screening C=CCNC(=S)N1N=C2c3ccccc3CCC2C1c1cccs1 (stereo unspecified) returned Dicer processing inactive.
CCOC(=O)C(CC)Oc1ccc2c(=O)c(-c3ccc(Cl)cc3)coc2c1 (stereo unspecified) was read as Dicer processing inactive.
Screening O=C(O)CCCc1c[nH]c2ccccc12 returned Dicer processing inactive.
For CC(C)OC(=O)c1nnn(-c2nonc2N)c1CN1CCCCC1 the results were Dicer processing inactive.
For CC(C)COC(=O)C(C)Oc1ccc2c(=O)c(Oc3ccccc3Cl)coc2c1 (stereo unspecified) the results were Dicer processing inactive.
For Cc1ccc(S(=O)(=O)N/N=C2/CCCCCCCCCCC2CCC#N)cc1 (stereo unspecified) the results were Dicer processing inactive.
O=[N+]([O-])c1ccc(Sc2cc(Cl)ccc2Cl)nc1 was read as Dicer processing 4.72.
For O=C(OCCN(C1=NS(=O)(=O)c2ccccc21)c1ccccc1)c1cccs1 the results were Dicer processing inactive.
`CCC12CN3CC(CC)(CN(C1)C3c1cc(Br)ccc1O)C2=O` (stereo unspecified) gave Dicer processing inactive.
Screening CC1CCCC(C)N1C(=O)Cn1cc(C(=O)c2ccco2)c2ccccc21 (stereo unspecified) returned Dicer processing inactive.
For CC(C)(C)C(=O)ON=C(c1ccc(F)cc1)c1ccc(F)cc1 the results were Dicer processing inactive.
For Cc1nc(-c2ccc(S(=O)(=O)N3CCCN(c4nc(-c5ccccc5)ns4)CC3)s2)cs1 the results were Dicer processing inactive.
O=S(=O)(Nc1ccc(OCc2ccccc2)cc1)c1ccc2c(c1)OCCO2 was read as Dicer processing 3.4.
Screening COCCOC(=O)C1=C(C)NC2=C(C(=O)CCC2)C1c1ccc(Cl)cc1 (stereo unspecified) returned Dicer processing inactive.
For Cc1ccc(S(=O)(=O)N/N=C/c2ccc(Cl)c(Cl)c2)cc1 the results were Dicer processing inactive.
`CCCC(=O)Oc1ccc2c(=O)c(Oc3ccc(OC)cc3)coc2c1` gave Dicer processing inactive.
Screening Cc1ccc(S(=O)(=O)Nc2ccc(-c3cn4cccc(C)c4n3)cc2)cc1C returned Dicer processing 8.6.
O=C(CCSc1nc(-c2ccc3c(c2)OCO3)cc(C(F)(F)F)n1)N1CCOCC1 was read as Dicer processing inactive.
Screening Cc1cc(NC(=O)CCSc2nc(-c3ccco3)cc(C(F)(F)F)n2)n(-c2ccccc2)n1 returned Dicer processing inactive.
For CCOC(=O)NC(Nc1cccc(C)c1)(C(=O)OCC)C(F)(F)F (stereo unspecified) the results were Dicer processing inactive.
For S=c1[nH]ccn1-c1cc(Cl)ccc1Cl the results were Dicer processing inactive.
`CC(C)(C)OC(=O)C1C(=O)CC(C)(O)C(C(=O)OC(C)(C)C)C1c1ccc(Cl)cc1` (stereo unspecified) gave Dicer processing inactive.
Screening CN(/N=C/c1ncc([N+](=O)[O-])n1C)c1cnn(-c2ccccc2)c(=O)c1Cl returned Dicer processing inactive.
Screening COc1ccc(C2Nc3c(C)cccc3-c3cc(C)nn32)cc1OC (stereo unspecified) returned Dicer processing inactive.
For CCn1c(SC)nc2c(c1=O)C1(CCCC1)Cc1ccccc1-2 the results were Dicer processing inactive.
Screening COc1ccc(O)c(C2=NN3C(C2)c2ccccc2OC3c2ccc(OC)c(OC)c2)c1 (stereo unspecified) returned Dicer processing 5.95.
For CC1(C(=O)O)C2C=CC3(CN(c4ccccc4)C(=O)C31)O2 (stereo unspecified) the results were Dicer processing 5.3.
Screening COc1ccc(NC(=O)Nc2cccc(NC(=O)Nc3ccc(OC)cc3)c2F)cc1 returned Dicer processing inactive.
Cc1ccc(-c2noc(-c3ccco3)n2)cc1 was read as Dicer processing inactive.
For CCOC(=O)c1snc2c(=O)[nH]cnc12 the results were Dicer processing inactive.
For O=C(Cn1c(-c2cncs2)nc2ccccc21)Nc1ccc2c(c1)OCCO2 the results were Dicer processing 4.22.
For CCOC(=O)C(NC(=O)c1cccc(C)c1)(Nc1cccc(C)n1)C(F)(F)F (stereo unspecified) the results were Dicer processing inactive.
Screening N/C(CC(=O)Nc1cc(Cl)cc(Cl)c1)=N\O returned Dicer processing inactive.
`CS/C(N)=N/N=C/c1c(Cl)cccc1Cl` gave Dicer processing inactive.
Screening Cc1ccc2c(c1)c1c(n2CC(O)CNCc2ccccc2)C(=O)CCC1 (stereo unspecified) returned Dicer processing inactive.
Screening COC(=O)C1=C(C)N=C2SCCC(=O)N2C1c1ccccc1Cl (stereo unspecified) returned Dicer processing inactive.
CCN(CC)C(=O)c1[nH]c(C)c(C)c1C was read as Dicer processing inactive.
Screening Cc1ccc2sc(C3=NN(C)C(O)(C(F)(F)F)C3)c(C)c2c1 (stereo unspecified) returned Dicer processing inactive.
Screening COC(=O)c1cc(=O)n2c(c1C(=O)c1ccc(Cl)cc1)SCC2 returned Dicer processing 5.6.
Nc1ccc(C(=O)Nc2nc3cc(N)ccc3s2)cc1 was read as Dicer processing inactive.
`Cc1ccc(CSc2n[nH]c(=O)n2-c2ccc(OCc3ccccc3)cc2)cc1` gave Dicer processing inactive.
For CSc1sc(C(=O)c2ccc(Cl)cc2)c2c1C(=O)CC(C)(C)C2 the results were Dicer processing inactive.
Screening O=S(=O)(c1ccccc1)N1CCSC1c1ccc(Cl)cc1 (stereo unspecified) returned Dicer processing inactive.
For Clc1ccc(CSc2nnc(SCc3ccc(Cl)cc3)s2)cc1 the results were Dicer processing inactive.
COc1ccc(OC2C(=O)N(CCc3ccc(Cl)cc3)C2c2ccc3c(c2)OCO3)cc1 (stereo unspecified) was read as Dicer processing 4.9.
`Cc1cccc(NC(=O)c2ccc(Cl)cc2)n1` gave Dicer processing 3.08.
`N=c1scc(-c2ccc(Cl)cc2)n1-c1cccc(C(F)(F)F)c1` gave Dicer processing inactive.
CCN(c1nc(C)cc(OC)n1)S(=O)(=O)c1ccc(C)cc1 was read as Dicer processing inactive.
For O=C(c1ccc(Cl)cc1)n1cc2c(n1)-c1cc(Cl)ccc1SC2 the results were Dicer processing inactive.
Screening Cc1cc2n(n1)C(c1ccccc1F)Nc1c(C)cccc1-2 (stereo unspecified) returned Dicer processing inactive.
`Cc1cc(NS(=O)(=O)c2ccc(NS(=O)(=O)c3cc(C)c(Cl)cc3C)cc2)no1` gave Dicer processing inactive.
Screening Cc1ccc2nc(Nc3nc(C)c4ccccc4n3)[nH]c(=O)c2c1 returned Dicer processing inactive.
`C=CCNc1nc(C2(C)CC3(CC(C)OC3=O)C(=O)O2)cs1` (stereo unspecified) gave Dicer processing 3.5.
Screening CC(Oc1ccc(Oc2ccc(C(F)(F)F)cc2)cc1)C(=O)NNC(=O)c1ccc([N+](=O)[O-])cc1 (stereo unspecified) returned Dicer processing inactive.
`COc1cc(C2/C(=C(\O)c3ccc(Cl)cc3)C(=O)C(=O)N2Cc2cccnc2)ccc1O` (stereo unspecified) gave Dicer processing inactive.
Screening Cc1ccc(C2Nn3c(C)nnc3SC2C(=O)Nc2cc(C)cc(C)c2)cc1 (stereo unspecified) returned Dicer processing inactive.
`Cn1c(CSCC(=O)Nc2ccccc2)nnc1SCC(=O)Nc1cccc(Cl)c1` gave Dicer processing inactive.
`Cc1onc(-c2c(Cl)cccc2Cl)c1NC(=O)Nc1ccc(Oc2ccc(Cl)cc2)nc1` gave Dicer processing inactive.
Screening O=C(CN1C2=NCCN2c2ccccc21)c1cccc2ccccc12 returned Dicer processing inactive.
`C#CCOc1ccc(C2C3=C(CC(C)(C)CC3=O)NC3=C2C(=O)CC(C)(C)C3)cc1` gave Dicer processing inactive.
Cc1cc(O/C=C/C(=O)c2ccc(Br)cc2)ccc1Cl was read as Dicer processing inactive.
Screening O=C(O)CC(NC(=O)Cc1cccc2ccccc12)C(=O)O (stereo unspecified) returned Dicer processing inactive.
